# Source: PMC4336329 (PLoS ONE, 2015)
# The campaign covered roughly 310,000 compounds. About 14,000 (4.5%) showed an effect of 50% or more. Effects have a minus sign here. Many of the other results were omitted from the sample, so strong results are more common in it than they were.
# Target: human ether-à-go-go-related gene (hERG) potassium channel (human, UniProt Q12809)
# Test: primary screen, population patch clamp on CHO cells stably expressing hERG; higher = less effect of the substance
# 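Further: peak tail current of the secondary pulse compared with the same well before compound.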
# Chain of human ether-à-go-go-related gene (hERG) potassium channel (Q12809 whole entry, looked up): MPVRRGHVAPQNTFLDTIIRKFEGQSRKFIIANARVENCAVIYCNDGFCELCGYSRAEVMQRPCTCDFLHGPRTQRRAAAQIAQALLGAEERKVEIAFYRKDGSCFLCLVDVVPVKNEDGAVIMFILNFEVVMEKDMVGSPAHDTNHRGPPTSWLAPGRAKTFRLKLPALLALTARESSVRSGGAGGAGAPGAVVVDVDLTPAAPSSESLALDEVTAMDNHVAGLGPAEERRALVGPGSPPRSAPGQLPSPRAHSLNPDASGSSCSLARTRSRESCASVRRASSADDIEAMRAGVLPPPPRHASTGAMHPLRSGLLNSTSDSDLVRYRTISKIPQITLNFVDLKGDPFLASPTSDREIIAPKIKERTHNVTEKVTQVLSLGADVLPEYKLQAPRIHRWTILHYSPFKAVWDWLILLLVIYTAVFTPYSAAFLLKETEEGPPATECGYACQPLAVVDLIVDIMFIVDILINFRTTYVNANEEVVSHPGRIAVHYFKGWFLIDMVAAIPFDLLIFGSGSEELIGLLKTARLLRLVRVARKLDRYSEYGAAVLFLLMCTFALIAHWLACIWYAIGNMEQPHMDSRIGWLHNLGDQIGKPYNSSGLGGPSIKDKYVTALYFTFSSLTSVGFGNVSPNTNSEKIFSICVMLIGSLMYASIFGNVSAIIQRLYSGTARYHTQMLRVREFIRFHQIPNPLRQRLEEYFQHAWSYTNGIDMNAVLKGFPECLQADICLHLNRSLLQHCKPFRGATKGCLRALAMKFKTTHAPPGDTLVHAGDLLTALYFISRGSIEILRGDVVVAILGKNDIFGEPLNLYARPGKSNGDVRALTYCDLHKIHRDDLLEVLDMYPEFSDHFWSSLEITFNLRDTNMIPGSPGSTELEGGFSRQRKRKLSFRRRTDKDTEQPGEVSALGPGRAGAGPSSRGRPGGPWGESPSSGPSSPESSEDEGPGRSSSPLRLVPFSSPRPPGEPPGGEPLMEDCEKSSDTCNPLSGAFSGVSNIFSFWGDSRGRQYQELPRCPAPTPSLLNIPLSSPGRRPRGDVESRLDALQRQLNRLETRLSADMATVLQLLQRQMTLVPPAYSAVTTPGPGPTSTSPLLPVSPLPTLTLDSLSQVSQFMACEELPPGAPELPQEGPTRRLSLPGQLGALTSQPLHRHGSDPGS
row,Structure (SMILES),"hERG current change (%, negative = inhibition) at 10uM"
1,Cc1ccc(CS/C(Nc2ccccc2C)=C(\C#N)C(=O)NCc2ccco2)c(C)c1,9.03%
2,CCOC(=O)c1nnn2c1nc(N1CCN(c3ccccc3)CC1)c1ccccc12,-62.4%
3,CSc1ccc(C2Nc3ccccc3-c3cc(C)nn32)cc1 (stereo not drawn),-3.75%
4,CC1CCc2sc(C(=O)N3CCC(C(N)=O)CC3)cc2C1 (stereo not drawn),5.36%
5,Cc1ccc(C(C(=O)NC2CCCC2)N(Cc2ccc3c(c2)OCO3)C(=O)c2snc(C(N)=O)c2N)cc1 (stereo not drawn),10.7%
6,CSc1ccc(/C=N/Nc2ccc(Cl)c(C(=O)O)c2)cc1,6.73%
7,CC1CCC2(CC1)NC(=O)N(CC(=O)Nc1ccc3[nH]c(=O)[nH]c3c1)C2=O (stereo not drawn),0.0265%
8,Cc1c(-c2cc[n+]([O-])cc2)oc2ccc(Br)cc2c1=O,-54.2%
9,COc1cc(NC(=O)CN2CCCCCC2)cc(OC)c1,5.28%
10,Cc1nc2ccc(Cl)cc2c(-c2ccccc2)c1C(=O)N(C)C.Cl,-5.56%
11,O=C(c1ccc(Br)cc1)N1CCCc2ccccc21,-6.19%
12,Cc1ccc(Nc2nc(N)c3ccccc3n2)cc1Cl.Cl,9.26%
13,COc1ccc(C(=O)C2CN(c3ccccc3)CC2c2ccc(Cl)cc2)cc1 (stereo not drawn),-4.84%
14,O=C(CSc1nc2c(sc3ccccc32)c(=O)n1CCCN1CCCC1)NCC1CCCO1 (stereo not drawn),-61.6%
15,Cc1ccccc1NC(=S)NCC1CCN(C(C)c2ccccc2)C1 (stereo not drawn),6.64%
16,COc1ccc(OCCOC(=O)C(C)NS(=O)(=O)c2ccc(NC(C)=O)cc2)cc1 (stereo not drawn),-7.73%
17,Cc1ccc(C2=CC(c3ccccc3)n3ncnc3N2)cc1 (stereo not drawn),-15.8%
18,O=C(CN1CCN(Cc2ccccc2)CC1)Nc1cccc(Br)c1,-51.7%
19,COc1cc2ccccc2cc1C(=O)N(CCN(C)C)c1nc2ccc(Br)cc2s1.Cl,9.85%
20,Cc1ccc(S(=O)(=O)N2CCCC(C(=O)NC3CCCC3)C2)cc1Cl (stereo not drawn),17.8%
21,O=C(c1ccc(OC2CCN(Cc3cccc(F)c3)CC2)cc1)N1CCCCC1,-23.4%
22,Cc1c(C(=O)O)oc2ccc(S(=O)(=O)NCCC3=CCCCC3)cc12,0.629%
23,CCOc1ccc(/C=C2\SC(=S)N(CCCC(=O)NCCCN3CCOCC3)C2=O)cc1,-4.5%
24,CC(=O)N1CCN(Cc2nc3cc(NC(=O)Cn4nc(C)c5ccccc5c4=O)ccc3n2C)CC1,17.9%
